# D1 agonist – human D1 receptor agonism. HEK293 T-REx D1 cells, calcium flux, agonist mode. 360,000 tested, 1% active. activation, % at 2 µM. AID 504660; in the data active = activation above about 30%; also: 0% is about no effect
#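 Inducible HEK293 T-REx D1 cells, force-coupled to calcium signalling, were plated at 4000 cells/well with tetracycline and held overnight at 30 C. After no-wash calcium dye loading, compound-evoked calcium rise over 180 s flagged agonists.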
# D1 potentiator – enhances dopamine response at the human D1 receptor. 360,000 tested, 0.036% active. potentiation, % at 10 µM. HEK293 TREx D1 cells, calcium flux, dopamine EC20 potentiation. AID 504651; in the data active = potentiation above about 30%; also: 0% is about no effect
# D3 antag – D3 dopamine receptor (human) antagonism | P35462 | D3R cells, DiscoveRx beta-arrestin luminescence, antagonist mode; active compounds read low | max response, negative = inhibition, % | 360,000 tested, 2.5% active | AID 652054; in the data active = max response below about -50%; inconclusive = no clear call, values can overlap the other calls; also: % is scaled to controls: 0 for no effect and ±100 for the full control effect
# Target sequence (P35462 whole entry, looked up): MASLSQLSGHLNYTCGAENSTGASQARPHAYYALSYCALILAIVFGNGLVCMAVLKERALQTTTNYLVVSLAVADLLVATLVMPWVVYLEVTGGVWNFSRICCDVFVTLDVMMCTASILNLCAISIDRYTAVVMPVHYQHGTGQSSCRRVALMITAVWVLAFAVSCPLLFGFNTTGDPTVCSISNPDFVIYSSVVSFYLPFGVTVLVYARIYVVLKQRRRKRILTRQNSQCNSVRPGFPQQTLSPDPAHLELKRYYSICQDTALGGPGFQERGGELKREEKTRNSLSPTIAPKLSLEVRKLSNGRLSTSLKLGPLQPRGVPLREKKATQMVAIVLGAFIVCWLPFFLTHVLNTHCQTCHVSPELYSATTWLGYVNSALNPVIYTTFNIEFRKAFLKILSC
#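 Cells plated overnight at 1500 cells/well, then exposed to library compounds with dopamine controls for 90 minutes at 37 degrees C. DiscoveRx reagent added for 30–60 minutes at room temperature; luminescence read, quantitative HTS format.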
# D3 ag – activates the human D3 dopamine receptor. P35462. D3R DiscoveRx beta-arrestin cells, luminescence, 90 min. max activation, %. 410,000 tested, 0.58% active; in the data active = max activation above about 30%; also: 0% is about no effect
#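 Agonist-mode cell screen: cells plated at 1500/well and incubated overnight at 37 °C, then exposed to library compounds for 90 min at 37 °C. Detection reagent was added for 30–60 min at room temperature, and luminescence was read.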
# D1 antag – human D1 dopamine receptor antagonism; activity change, negative = inhibition, % at 10 µM; P21728; 360,000 tested, 3.2% active; HEK293 TREx D1 cells, calcium flux, dopamine EC80; active compounds read low; in the data active = activity change below about -30%; also: % is scaled to controls: 0 for no effect and ±100 for the full control effect
#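 Compound effects on dopamine-evoked calcium signalling were measured in tetracycline-induced HEK293 Trex D1 cells. Dopamine at EC80 followed a 180 s compound pre-read, and fluorescence was tracked kinetically for 180 s more.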
# Active calls of the source: *; u = inconclusive; x = no result given. Only some compounds are listed: those with a hit (about 6% of all), similar ones and a draw of the others.
SMILES,D1 agonist,D1 potentiator,D3 antag,D3 ag,D1 antag
Cc1ccc(C)c(S(=O)(=O)c2nnn3c2nc(NCc2ccc4c(c2)OCO4)c2sccc23)c1,6,-4,x,12,8
COc1cc(CCC(=O)OCC(=O)c2ccc[nH]2)cc(OC)c1OC,6,x,-26,-17,-42*
Cc1ccc([N+](=O)[O-])cc1/C=N/Nc1nnnn1-c1ccccc1,0,-6,3,-6,-59*
COC(=O)CN1C(=O)C(C)(C)Oc2ccc(C(=O)NC3CCCC3)cc21,4,-10,1,-25,-15
CC1=C(C(=O)N(C)C)CC(CC(=O)NCc2cccs2)C(=O)N1CCC1=CCCCC1 (stereo unspecified),x,x,u,-14,x
Cn1c2ccc(F)cc2c2nnc(SCC(=O)Nc3cccc(O)c3)nc21,5,0,6,34*,-3
O=C1c2ccccc2S(=O)(=O)N1CC(O)COc1ccc(Cl)cc1 (stereo unspecified),4,-2,-2,-6,-3
O=C(Oc1oc(-c2ccco2)nc1C=Nc1ccccc1)c1ccco1,0,2,-50*,-8,1
Cc1ccc(-c2nc3scc(CCNS(=O)(=O)c4ccc(C)c(C)c4)n3n2)cc1,6,-1,x,10,x
O=c1c2cc3c(nc2ncn1Cc1ccccc1F)CCCC3,-1,-2,x,-22,-1
COC(=O)c1cc2sccc2n1CC(=O)Nc1ccc(OC)c(OC)c1OC,10,-2,-15,-3,-4
COC(=O)[C@H](CCSC)NC(=O)Cn1ccc(N)nc1=O,2,-2,-51*,-3,x
Nc1nc(-c2cccnc2)nc(N2CCCCC2)n1,2,1,5,33*,0
Cc1cc2c(s1)c1cnn(Cc3cc(C(F)(F)F)ccc3F)c(=O)c1n2C,5,-4,x,x,21
COc1cc(C2=Nc3ccc(Br)cc3C(c3ccccc3)N2CC(=O)NN)cc(OC)c1OC (stereo unspecified),2,-3,-51*,-14,-18
CCCCC(=O)N(C)c1c(C)nc2ccc(C(=O)N3CCN(C(=O)c4ccco4)CC3)cn12,x,x,0,-6,x
CC(C)c1cc(-c2nc(-c3ccc(Cl)cc3)no2)n[nH]1,1,-5,x,1,-38*
COc1ccccc1CNC(=O)COc1ccccc1OC,4,-2,0,0,11
O=C(COC(=O)c1cc(S(=O)(=O)NCc2ccccc2)ccc1O)c1cc2ccccc2o1,2,-4,-12,-3,-62*
O=C(NC(=S)Nc1ccc(CN2CCOCC2)cc1)c1cccc([N+](=O)[O-])c1,8,11,0,-18,-11
CC(C)OCCCn1c(=O)c2ccccc2n2c(-c3ccc(F)c(F)c3)nnc12,11,-2,x,-9,-10
O=C(NCC(=O)N(c1cccnc1)C(C(=O)NC1CCCC1)c1ccccc1)c1ccco1 (stereo unspecified),1,0,4,52*,-12
O=C1c2ccccc2C(=O)N1CC#CCN1CCN(C(c2ccccc2)c2ccccc2)CC1,0,3,-88*,-18,23
CC(c1ccon1)N(C)C(=O)c1ccc2nc(Cc3cccc(Cl)c3)oc2c1 (stereo unspecified),6,-5,-10,4,15
CC(CN1CCN(CC(C)C(=O)c2ccccc2)CC1)C(=O)c1ccccc1 (stereo unspecified),x,x,-59*,-13,x
NCCC(=O)[N-][C@@H](Cc1cnc[nH]1)C(=O)O.[Zn],x,x,x,10,x
Cc1ccc(S(=O)c2snnc2C)cc1 (stereo unspecified),3,4,47,14,2
